Experimental data taken from publication PMC7862700, “An all-to-all approach to the identification of sequence-specific readers for epigenetic DNA modifications on cytosine”.

Assays:
Assay in all cases: DAPPL (digital affinity profiling via proximity ligation, sequencing); 10 mM Tris-HCl pH 7.5, 50 mM NaCl, 1 mM DTT, 4% glycerol, room temperature, 30 min; GST-TFs on glutathione beads, 16-mer random dsDNA library, 0.1% formaldehyde crosslink after washing; high values mean tight binding
FLI1 = biological target: T1, FLI1 (Homo sapiens, UniProt Q01543 1-452); conditions: protein: recombinant; tags: N-terminal GST; dsDNA, one strand shown
T1 sequence: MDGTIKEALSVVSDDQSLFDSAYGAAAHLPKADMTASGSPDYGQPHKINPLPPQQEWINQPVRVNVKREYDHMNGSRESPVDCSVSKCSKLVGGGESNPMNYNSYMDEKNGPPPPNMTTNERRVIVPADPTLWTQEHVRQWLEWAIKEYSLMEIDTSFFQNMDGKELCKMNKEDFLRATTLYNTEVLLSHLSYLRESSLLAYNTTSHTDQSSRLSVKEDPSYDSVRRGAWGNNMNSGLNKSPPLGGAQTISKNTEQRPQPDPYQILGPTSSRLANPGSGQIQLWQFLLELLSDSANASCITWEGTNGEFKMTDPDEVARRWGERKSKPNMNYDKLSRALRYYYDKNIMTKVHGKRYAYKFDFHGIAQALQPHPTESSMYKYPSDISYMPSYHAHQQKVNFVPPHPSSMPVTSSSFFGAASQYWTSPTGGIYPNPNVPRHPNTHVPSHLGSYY
Outline: (§1)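 Sequencing on an Illumina NextSeq500 followed washing, crosslinking with 0.1% formaldehyde, proximity ligation (BsaI/T4 ligase, 1 h, 37 °C) and PCR amplification of pools that had been incubated for 30 min at room temperature with 200 nmole of a random double-stranded 16-mer DNA library in Tris/NaCl/DTT/glycerol buffer. Each pool held DNA-barcoded human transcription factors, expressed in yeast as GST fusions and captured on glutathione beads, plus a tag-only sample. Binding signal is a hexamer's read frequency for a factor divided by its frequency in the tag-only sample.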

ELK1 = biological target: T2, ELK1 (Homo sapiens, UniProt P19419 1-428); conditions: protein: recombinant; tags: N-terminal GST; dsDNA, one strand shown
T2 sequence: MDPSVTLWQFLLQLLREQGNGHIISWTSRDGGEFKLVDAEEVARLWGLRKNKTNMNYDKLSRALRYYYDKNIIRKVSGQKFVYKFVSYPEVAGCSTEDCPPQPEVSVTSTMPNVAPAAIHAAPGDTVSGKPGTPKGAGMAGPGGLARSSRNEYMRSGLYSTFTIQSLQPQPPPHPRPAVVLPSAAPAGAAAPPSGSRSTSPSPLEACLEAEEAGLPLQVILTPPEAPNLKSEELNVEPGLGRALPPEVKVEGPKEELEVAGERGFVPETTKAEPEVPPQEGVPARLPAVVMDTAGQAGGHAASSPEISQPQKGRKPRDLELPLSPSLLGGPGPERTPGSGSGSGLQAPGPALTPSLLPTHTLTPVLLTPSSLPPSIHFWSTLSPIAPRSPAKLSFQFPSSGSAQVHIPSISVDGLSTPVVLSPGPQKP
Outline: as §1

GABPA = biological target: T3, GABPA (Homo sapiens, UniProt Q06546 1-454); conditions: protein: recombinant; tags: N-terminal GST; dsDNA, one strand shown
T3 sequence: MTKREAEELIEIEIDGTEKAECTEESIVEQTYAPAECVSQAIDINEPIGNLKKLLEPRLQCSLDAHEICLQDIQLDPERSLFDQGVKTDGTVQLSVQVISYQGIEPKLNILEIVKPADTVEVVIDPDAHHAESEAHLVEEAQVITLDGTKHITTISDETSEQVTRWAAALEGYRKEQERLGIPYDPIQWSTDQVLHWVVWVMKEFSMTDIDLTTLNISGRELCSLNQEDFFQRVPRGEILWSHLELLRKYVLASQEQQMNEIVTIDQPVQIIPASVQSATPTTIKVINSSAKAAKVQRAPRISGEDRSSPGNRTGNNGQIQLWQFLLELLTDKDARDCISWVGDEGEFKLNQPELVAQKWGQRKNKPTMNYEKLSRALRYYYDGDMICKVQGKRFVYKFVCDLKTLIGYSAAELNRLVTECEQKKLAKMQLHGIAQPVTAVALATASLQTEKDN
Outline: as §1

ERG = biological target: T4, ERG (Homo sapiens, UniProt P11308 1-479); conditions: protein: recombinant; tags: N-terminal GST; dsDNA, one strand shown
T4 sequence: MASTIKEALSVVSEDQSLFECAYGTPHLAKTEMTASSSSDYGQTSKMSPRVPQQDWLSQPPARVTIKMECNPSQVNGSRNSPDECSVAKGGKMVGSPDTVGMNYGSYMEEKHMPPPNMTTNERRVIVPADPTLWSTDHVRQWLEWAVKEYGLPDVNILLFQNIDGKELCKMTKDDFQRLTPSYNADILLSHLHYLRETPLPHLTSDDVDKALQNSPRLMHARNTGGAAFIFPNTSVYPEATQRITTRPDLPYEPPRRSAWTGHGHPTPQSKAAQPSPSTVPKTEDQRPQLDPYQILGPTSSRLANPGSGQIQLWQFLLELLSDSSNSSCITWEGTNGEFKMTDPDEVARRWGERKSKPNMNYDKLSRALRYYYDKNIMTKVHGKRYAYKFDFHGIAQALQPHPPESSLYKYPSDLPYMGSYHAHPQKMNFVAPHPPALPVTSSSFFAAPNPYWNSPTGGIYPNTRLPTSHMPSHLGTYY
Outline: as §1

ELF1 = ELF1 (Homo sapiens, UniProt P32519 1-619); conditions: protein: recombinant; tags: N-terminal GST; dsDNA, one strand shown
ELF1, sequence (P32519 whole entry): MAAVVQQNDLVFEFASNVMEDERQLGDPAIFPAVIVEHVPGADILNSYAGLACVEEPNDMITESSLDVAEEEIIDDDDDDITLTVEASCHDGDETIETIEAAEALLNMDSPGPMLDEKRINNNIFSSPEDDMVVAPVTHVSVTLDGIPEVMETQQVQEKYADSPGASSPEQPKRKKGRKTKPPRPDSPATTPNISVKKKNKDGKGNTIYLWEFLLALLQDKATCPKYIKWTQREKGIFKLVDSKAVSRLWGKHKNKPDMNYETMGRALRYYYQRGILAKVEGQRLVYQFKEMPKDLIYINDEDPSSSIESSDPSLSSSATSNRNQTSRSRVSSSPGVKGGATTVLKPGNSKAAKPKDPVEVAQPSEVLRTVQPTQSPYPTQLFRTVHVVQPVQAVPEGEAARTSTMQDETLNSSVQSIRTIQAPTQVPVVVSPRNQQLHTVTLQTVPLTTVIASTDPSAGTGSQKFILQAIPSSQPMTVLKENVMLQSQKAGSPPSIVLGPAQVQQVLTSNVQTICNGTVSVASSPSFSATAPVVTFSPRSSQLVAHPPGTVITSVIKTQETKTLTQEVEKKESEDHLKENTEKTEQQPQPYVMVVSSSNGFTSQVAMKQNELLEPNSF
Outline: as §1

EHF = biological target: T5, EHF (Homo sapiens, UniProt Q9NZC4 1-300); conditions: protein: recombinant; tags: N-terminal GST; dsDNA, one strand shown
T5 sequence: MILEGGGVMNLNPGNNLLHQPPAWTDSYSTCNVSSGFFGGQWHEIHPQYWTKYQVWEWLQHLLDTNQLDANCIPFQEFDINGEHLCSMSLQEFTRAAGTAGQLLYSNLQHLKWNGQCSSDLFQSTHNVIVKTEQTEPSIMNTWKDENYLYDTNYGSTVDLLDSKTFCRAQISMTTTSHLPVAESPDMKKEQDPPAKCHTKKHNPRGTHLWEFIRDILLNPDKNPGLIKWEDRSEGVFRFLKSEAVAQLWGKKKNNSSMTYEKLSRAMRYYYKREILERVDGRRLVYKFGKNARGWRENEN
Outline: as §1

SPI1 = SPI1 (Homo sapiens, UniProt P17947 1-270); conditions: protein: recombinant; tags: N-terminal GST; dsDNA, one strand shown
Outline: as §1

SPIB = SPIB (Homo sapiens, UniProt Q01892 1-262); conditions: protein: recombinant; tags: N-terminal GST; dsDNA, one strand shown
SPIB, sequence (Q01892 whole entry): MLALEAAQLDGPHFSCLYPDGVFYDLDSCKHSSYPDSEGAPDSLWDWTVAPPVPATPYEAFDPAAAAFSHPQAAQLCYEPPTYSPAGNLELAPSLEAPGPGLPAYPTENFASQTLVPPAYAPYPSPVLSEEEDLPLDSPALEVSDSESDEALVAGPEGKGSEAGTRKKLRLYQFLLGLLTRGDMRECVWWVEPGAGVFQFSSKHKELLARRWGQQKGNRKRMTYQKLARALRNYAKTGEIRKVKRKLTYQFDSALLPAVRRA
Outline: as §1

ELK3 = biological target: T6, ELK3 (Homo sapiens, UniProt P41970 1-407); conditions: protein: recombinant; tags: N-terminal GST; dsDNA, one strand shown
T6 sequence: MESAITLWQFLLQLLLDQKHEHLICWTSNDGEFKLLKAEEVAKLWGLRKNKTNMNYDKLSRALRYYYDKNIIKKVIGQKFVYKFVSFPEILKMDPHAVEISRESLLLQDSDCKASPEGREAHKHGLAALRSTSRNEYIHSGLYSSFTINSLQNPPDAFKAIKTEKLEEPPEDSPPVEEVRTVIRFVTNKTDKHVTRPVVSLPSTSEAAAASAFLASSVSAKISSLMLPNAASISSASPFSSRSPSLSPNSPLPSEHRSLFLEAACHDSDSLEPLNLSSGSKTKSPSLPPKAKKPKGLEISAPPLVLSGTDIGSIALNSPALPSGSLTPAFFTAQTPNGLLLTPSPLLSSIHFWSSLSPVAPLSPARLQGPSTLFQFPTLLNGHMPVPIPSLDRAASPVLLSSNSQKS
Outline: as §1

FEV = biological target: T7, FEV (Homo sapiens, UniProt Q99581 1-238); conditions: protein: recombinant; tags: N-terminal GST; dsDNA, one strand shown
T7 sequence: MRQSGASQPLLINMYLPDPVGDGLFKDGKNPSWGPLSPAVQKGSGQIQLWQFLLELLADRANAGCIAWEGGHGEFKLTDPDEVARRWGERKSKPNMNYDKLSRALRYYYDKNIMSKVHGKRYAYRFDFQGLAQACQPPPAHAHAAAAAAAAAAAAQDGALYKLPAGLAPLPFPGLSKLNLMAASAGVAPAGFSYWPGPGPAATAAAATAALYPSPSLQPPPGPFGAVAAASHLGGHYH
Outline: as §1

ETV5 = ETV5 (Homo sapiens, UniProt P41161 1-510); conditions: protein: recombinant; tags: N-terminal GST; dsDNA, one strand shown
ETV5, sequence (P41161 whole entry): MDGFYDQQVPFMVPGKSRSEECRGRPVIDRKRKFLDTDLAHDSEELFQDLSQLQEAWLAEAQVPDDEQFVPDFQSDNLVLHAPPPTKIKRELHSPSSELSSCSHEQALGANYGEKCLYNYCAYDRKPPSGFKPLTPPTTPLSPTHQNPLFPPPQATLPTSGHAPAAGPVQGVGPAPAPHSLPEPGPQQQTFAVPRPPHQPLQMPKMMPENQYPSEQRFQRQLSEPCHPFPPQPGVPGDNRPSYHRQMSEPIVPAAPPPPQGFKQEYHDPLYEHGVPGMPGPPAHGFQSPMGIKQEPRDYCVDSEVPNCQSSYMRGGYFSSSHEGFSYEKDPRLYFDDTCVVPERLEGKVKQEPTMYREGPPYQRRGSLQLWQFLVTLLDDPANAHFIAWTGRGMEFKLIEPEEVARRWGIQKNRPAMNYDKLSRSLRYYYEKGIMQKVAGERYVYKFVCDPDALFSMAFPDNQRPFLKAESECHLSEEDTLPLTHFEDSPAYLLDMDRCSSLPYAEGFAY
Outline: as §1

HSF1 = HSF1 (Homo sapiens, UniProt Q00613 1-529); conditions: protein: recombinant; tags: N-terminal GST; chain copies: 3; dsDNA, one strand shown
HSF1, sequence (Q00613 whole entry): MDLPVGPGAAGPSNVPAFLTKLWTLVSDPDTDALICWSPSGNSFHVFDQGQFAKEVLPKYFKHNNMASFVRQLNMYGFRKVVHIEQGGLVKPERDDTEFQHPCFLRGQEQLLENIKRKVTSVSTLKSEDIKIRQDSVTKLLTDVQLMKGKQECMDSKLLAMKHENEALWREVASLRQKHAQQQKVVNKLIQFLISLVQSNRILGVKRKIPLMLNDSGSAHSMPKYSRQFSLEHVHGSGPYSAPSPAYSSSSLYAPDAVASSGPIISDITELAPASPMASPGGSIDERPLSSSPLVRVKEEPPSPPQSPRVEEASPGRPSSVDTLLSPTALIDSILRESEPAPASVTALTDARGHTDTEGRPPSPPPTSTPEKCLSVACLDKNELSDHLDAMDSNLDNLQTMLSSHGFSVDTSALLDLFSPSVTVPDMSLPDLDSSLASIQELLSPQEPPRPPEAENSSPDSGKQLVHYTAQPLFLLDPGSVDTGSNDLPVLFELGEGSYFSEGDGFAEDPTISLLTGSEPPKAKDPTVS
Outline: as §1

SPIC = biological target: T8, SPIC (Homo sapiens, UniProt Q8N5J4 1-248); conditions: protein: recombinant; tags: N-terminal GST; dsDNA, one strand shown
T8 sequence: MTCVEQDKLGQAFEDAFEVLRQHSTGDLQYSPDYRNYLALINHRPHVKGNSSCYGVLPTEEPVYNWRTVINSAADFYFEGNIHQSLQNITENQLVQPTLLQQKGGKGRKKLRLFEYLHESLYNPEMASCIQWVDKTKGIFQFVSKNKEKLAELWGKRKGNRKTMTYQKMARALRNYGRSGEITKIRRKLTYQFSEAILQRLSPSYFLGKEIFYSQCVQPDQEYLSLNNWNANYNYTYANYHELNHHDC
Outline: as §1

ELF4 = ELF4 (Homo sapiens, UniProt Q99607 1-663); conditions: protein: recombinant; tags: N-terminal GST; dsDNA, one strand shown
ELF4, sequence (Q99607 whole entry): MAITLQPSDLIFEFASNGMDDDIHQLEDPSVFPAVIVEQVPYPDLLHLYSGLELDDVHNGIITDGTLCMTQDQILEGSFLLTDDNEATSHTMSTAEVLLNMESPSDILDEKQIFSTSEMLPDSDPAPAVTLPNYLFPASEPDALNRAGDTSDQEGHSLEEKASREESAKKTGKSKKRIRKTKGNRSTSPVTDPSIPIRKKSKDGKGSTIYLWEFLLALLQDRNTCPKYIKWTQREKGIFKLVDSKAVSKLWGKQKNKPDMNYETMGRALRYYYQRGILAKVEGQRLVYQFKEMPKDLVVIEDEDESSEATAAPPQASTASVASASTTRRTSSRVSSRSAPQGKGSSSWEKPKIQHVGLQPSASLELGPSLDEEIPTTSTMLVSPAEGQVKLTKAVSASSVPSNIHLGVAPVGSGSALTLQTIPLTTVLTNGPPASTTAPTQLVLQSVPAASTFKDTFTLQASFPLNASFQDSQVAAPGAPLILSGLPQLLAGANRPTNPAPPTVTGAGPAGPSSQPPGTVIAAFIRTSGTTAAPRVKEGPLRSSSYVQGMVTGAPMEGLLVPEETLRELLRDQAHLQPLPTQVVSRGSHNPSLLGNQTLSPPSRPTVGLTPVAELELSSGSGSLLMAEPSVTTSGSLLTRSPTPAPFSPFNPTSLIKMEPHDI
Outline: as §1

ELK4 = biological target: T9, ELK4 (Homo sapiens, UniProt P28324-2 1-405); conditions: protein: recombinant; tags: N-terminal GST; dsDNA, one strand shown
T9 sequence: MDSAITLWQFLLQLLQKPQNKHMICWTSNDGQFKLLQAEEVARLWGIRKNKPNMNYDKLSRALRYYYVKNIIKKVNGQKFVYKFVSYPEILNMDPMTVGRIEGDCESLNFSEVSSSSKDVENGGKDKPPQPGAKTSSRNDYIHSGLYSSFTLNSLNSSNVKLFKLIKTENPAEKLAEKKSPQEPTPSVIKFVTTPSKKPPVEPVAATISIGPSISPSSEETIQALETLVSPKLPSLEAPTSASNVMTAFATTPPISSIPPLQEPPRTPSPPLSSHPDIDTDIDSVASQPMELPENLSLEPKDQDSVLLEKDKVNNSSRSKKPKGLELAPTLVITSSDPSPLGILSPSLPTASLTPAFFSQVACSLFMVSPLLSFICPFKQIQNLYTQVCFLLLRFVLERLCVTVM
Outline: as §1

ETV2 = biological target: T10, ETV2 (Homo sapiens, UniProt O00321 1-342); conditions: protein: recombinant; tags: N-terminal GST; dsDNA, one strand shown
T10 sequence: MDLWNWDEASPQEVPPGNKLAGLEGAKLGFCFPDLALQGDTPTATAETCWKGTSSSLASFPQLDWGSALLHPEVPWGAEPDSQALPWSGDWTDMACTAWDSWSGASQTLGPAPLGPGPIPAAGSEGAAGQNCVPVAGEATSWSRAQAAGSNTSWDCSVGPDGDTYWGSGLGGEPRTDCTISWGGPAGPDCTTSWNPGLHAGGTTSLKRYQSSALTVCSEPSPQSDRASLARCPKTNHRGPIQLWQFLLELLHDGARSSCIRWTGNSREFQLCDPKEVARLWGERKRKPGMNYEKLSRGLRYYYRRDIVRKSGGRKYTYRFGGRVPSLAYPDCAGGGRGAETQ
Outline: as §1

ELF3 = biological target: T11, ELF3 (Homo sapiens, UniProt P78545 1-371); conditions: protein: recombinant; tags: N-terminal GST; dsDNA, one strand shown
T11 sequence: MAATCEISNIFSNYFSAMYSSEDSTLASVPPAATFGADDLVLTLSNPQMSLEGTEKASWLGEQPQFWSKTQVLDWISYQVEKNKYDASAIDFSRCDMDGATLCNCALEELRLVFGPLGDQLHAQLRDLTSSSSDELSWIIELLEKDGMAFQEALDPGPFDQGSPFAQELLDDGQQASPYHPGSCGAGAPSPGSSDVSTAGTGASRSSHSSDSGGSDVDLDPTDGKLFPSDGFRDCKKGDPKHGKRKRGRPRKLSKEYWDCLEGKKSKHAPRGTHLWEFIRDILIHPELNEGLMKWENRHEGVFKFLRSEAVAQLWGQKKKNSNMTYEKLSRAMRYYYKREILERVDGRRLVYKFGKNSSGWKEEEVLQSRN
Outline: as §1

CRX = CRX (Homo sapiens, UniProt O43186 1-299); conditions: protein: recombinant; tags: N-terminal GST; dsDNA, one strand shown
CRX, sequence (O43186 whole entry): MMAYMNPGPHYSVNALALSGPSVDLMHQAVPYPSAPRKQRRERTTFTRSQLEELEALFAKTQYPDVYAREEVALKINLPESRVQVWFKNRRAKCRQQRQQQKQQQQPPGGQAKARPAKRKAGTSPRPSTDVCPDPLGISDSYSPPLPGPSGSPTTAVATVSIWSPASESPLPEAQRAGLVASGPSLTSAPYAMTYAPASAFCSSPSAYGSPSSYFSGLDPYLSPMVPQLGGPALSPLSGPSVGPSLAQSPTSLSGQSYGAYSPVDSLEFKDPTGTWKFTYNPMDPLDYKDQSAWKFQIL
Outline: as §1

ETV1 = ETV1 (Homo sapiens, UniProt P50549 1-477); conditions: protein: recombinant; tags: N-terminal GST; dsDNA, one strand shown
ETV1, sequence (P50549 whole entry): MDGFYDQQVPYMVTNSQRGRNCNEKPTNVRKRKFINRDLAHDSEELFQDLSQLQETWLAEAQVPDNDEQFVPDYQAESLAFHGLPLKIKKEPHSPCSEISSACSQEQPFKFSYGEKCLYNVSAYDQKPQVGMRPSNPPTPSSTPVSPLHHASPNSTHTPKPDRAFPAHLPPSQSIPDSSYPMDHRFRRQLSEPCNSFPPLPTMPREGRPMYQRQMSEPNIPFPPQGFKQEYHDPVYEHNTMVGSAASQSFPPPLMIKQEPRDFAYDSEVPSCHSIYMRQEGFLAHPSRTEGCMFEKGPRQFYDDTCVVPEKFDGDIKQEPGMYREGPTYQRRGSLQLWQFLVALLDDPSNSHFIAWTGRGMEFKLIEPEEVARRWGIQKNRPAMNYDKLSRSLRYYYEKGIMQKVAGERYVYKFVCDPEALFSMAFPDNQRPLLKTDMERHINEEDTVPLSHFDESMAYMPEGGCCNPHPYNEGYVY
Outline: as §1

Sequence: ACTGCT
- binding signal (FLI1): 1.44 fold enrichment (6-mer frequency, TF over GST control)
- binding signal (ELK1): 1.45 fold enrichment (6-mer frequency, TF over GST control)
- binding signal (GABPA): 1.29 fold enrichment (6-mer frequency, TF over GST control)
- binding signal (ERG): 1.29 fold enrichment (6-mer frequency, TF over GST control)
- binding signal (ELF1): 1.35 fold enrichment (6-mer frequency, TF over GST control)
- binding signal (EHF): 1.41 fold enrichment (6-mer frequency, TF over GST control)
- binding signal (SPI1): 1.46 fold enrichment (6-mer frequency, TF over GST control)
- binding signal (SPIB): 1.36 fold enrichment (6-mer frequency, TF over GST control)
- binding signal (ELK3): 1.26 fold enrichment (6-mer frequency, TF over GST control)
- binding signal (FEV): 1.48 fold enrichment (6-mer frequency, TF over GST control)
- binding signal (ETV5): 1.41 fold enrichment (6-mer frequency, TF over GST control)
- binding signal (HSF1): 1.19 fold enrichment (6-mer frequency, TF over GST control)
- binding signal (SPIC): 1.56 fold enrichment (6-mer frequency, TF over GST control)
- binding signal (ELF4): 1.3 fold enrichment (6-mer frequency, TF over GST control)
- binding signal (ELK4): 1.54 fold enrichment (6-mer frequency, TF over GST control)
- binding signal (ETV2): 1.26 fold enrichment (6-mer frequency, TF over GST control)
- binding signal (ELF3): 1.32 fold enrichment (6-mer frequency, TF over GST control)
- binding signal (CRX): 1.21 fold enrichment (6-mer frequency, TF over GST control)
- binding signal (ETV1): 1.33 fold enrichment (6-mer frequency, TF over GST control)
